Results published in PubChem BioAssay (EPA / NIEHS).
Activity calls are given as the source filed them. How the source made its calls: active means hit-call score of the fitted dose curve at least 0.9, where 1 is the maximum; inactive means score below 0.9.

Assay: ATG_PPRE_CIS: Attagene CIS-FACTORIAL HepG2 Assay for human Peroxisome Proliferator-activated Response Element (PPRE) (AID 2282958)
Settings: HepG2 PPRE cis-element reporter, Attagene transcription factor profiling; actives raise or lower the signal
Procedure: ATG_CIS is a cell-based, multiplexed-readout assay that uses HepG2, a human liver cell line, with measurements taken at 24 hours after chemical dosing in a 24-well plate.ATG_PPRE_CIS is one of 52 assay component(s) measured or calculated from the ATG_CIS assay. It is designed to make measurements of mRNA induction, a form of inducible reporter, as detected with fluorescence intensity signals by Reverse transcription polymerase chain reaction (RT-PCR) and Capillary electrophoresis technology.Data from the assay component ATG_PPRE_CIS was analyzed into 1 assay endpoint. This assay endpoint, ATG_PPRE_CIS, was analyzed with bidirectional fitting relative to DMSO as the negative control and baseline of activity. Using a type of inducible reporter, measures of mRNA for gain or loss-of-signal activity can be used to understand the reporter gene at the transcription factor-level as they relate to the gene PPARA and PPARD and PPARG. Furthermore, this assay endpoint can be referred to as a primary readout, because this assay has produced multiple assay endpoints where this one serves a reporter gene function. To generalize the intended target to other relatable targets, this assay endpoint is annotated to the nuclear receptor intended target family, where the subfamily is non-steroidal.
Human liver HepG2 cells are transiently transfected with multiple reporter transcription units (MRTUs) in 6-well plates using FuGene 6 reagent (Roche; 3 ml FuGene/1 mg DNA). The MRTU constructs are regulated by a cis-regulating element (promoter). […] A major difference between the CIS and TRANS system is that in CIS activities of endogenous TFs are measured, whereas the TRANS assay evaluates changes in activities of exogenous, chimeric NR-Gal4 proteins. […] At the end of 24 hour incubation, total RNA was isolated using TriZol reagent (Invitrogen). The isolated RNA is then reverse-transcribed using oligo(dT) primer and Mo-MLV reverse transcriptase (Invitrogen) with DNAse I (Ambion) treatment for 30 min. The one-tenth of the produced cDNA was amplified by PCR using Taq DNA polymerase (Invitrogen) and two reporter sequence-specific primers. The PCR products were fluorescently labeled by primer extension with 6-arboxyfluorescein (6-FAM) 5'-labeled reporter sequence-specific primer (2 min at 95 C, 20 s at 68 C and 10 min at 72 C) and these products were digested with 5U of HpaI (New England Biolabs) for 2h at 37 C. The fragments were purified using Qiaquick PCR columns (Qiagen), analyzed on an ABI 3130xL genetic analyzer (Applied Biosystems) with peak positions identified by using a set of X-rhodamine (ROX)-labeled MapMarker1000 molecular weight standards (BioVentures). The raw capillary electrophoresis data was processed using Attagraph software (Attagene).

SMILES	AC50	outcome
Cc1cc(O)c2c(c1)C(=O)c1cc(O)cc(O)c1C2=O	12 µM (active)	–
CCCCC/C=C\C=C\C(=O)OCC	4.97 µM (active)	–
CC(C)Cc1ccccc1	–	inactive
CCCCCC(=O)O[C@]1(C(C)=O)CC[C@H]2[C@@H]3CCC4=CC(=O)CC[C@]4(C)[C@H]3CC[C@@]21C	–	inactive
C[C@H](CCC(=O)O)[C@H]1CC[C@H]2[C@@H]3CC[C@@H]4C[C@H](O)CC[C@]4(C)[C@H]3CC[C@]12C	–	inactive
CCCCC1CCCCC(=O)O1 (stereo not given)	44.3 µM (active)	–
CCCCCCCCCCOC(=O)c1ccccc1C(=O)OCCCCCCCC	–	inactive
C1COCO1	–	inactive
CC=CC(=O)C1=C(C)C=CCC1(C)C	–	inactive
FC(F)(F)c1ccc(Cl)c(Cl)c1	–	inactive
CC(C)N(c1ccccc1)C(C)C	–	inactive
CCNC(=S)NCC	–	inactive
O=C1OC2(c3ccc(O)cc3Oc3cc(O)ccc32)c2ccccc21	–	inactive
CC(=O)c1cccnc1	–	inactive
CC1=C(C=O)C(C)(C)CCC1	–	inactive
CCCCCC1CCC(=O)O1 (stereo not given)	–	inactive
CCCCCCCCCCCCS	–	inactive
C=C(C)C(=O)OCCN(C)C	–	inactive
C=CC(C)CCCC(C)(C)O (stereo not given)	–	inactive
NC(=O)c1cccnc1	–	inactive

SMILES	AC50	outcome
OC[C@H]1O[C@@H](O[C@H]2[C@H](O)[C@@H](O)[C@H](O)O[C@@H]2CO)[C@H](O)[C@@H](O)[C@H]1O	–	inactive
CCOC(=O)COC(=O)c1ccccc1C(=O)OCC	–	inactive
CN(C)c1ccc(C=O)cc1	–	inactive
CCCCCc1cccc(=O)o1	–	inactive
C=CCCCCCCCCC(=O)OCC	–	inactive
CCC(C)COC(=O)CC(C)C (stereo not given)	–	inactive
CCc1cccc(O)c1	–	inactive
C=C(C)C(=O)OCCC(C)OC(=O)C(=C)C (stereo not given)	–	inactive
CCCCCCCCCCO[C@@H]1O[C@H](CO)[C@@H](O)[C@H](O)[C@H]1O	–	inactive
Brc1cc(Br)cc(Br)c1	–	inactive
C1=COCCC1	–	inactive
CC12CCC(C1)C(C)(C)C2O (stereo not given)	–	inactive
CC/C=C\C#N	–	inactive
CCCO	–	inactive
O=C(O)c1cc2ccccc2cc1O	52 µM (active)	–
CC(=O)C1=C(C)[C@@H]2C[C@@]3(C1)[C@H](C)CC[C@H]3C2(C)C	–	inactive
O=S1(=O)CC=CC1	–	inactive
COc1ccc2[nH]cc(CCNC(C)=O)c2c1	–	inactive
COc1ccccc1O	–	inactive
C#C[C@]1(O)CC[C@H]2[C@@H]3CCc4cc(O)ccc4[C@H]3CC[C@@]21C	–	inactive
